Measured values from PubChem BioAssay.
The source made the active and inactive calls. No stated cut-off is given here; in the data, active means nuclear beta-catenin stimulation mostly above about 4.2% (no sharp cut-off); inactive means mostly below about 10%.

Assay: stimulators of nuclear beta-catenin in C2C12, primary screen, imaging, WNT3A-conditioned medium, mouse C2C12, NPC library (AID 1117326); further: reference of the scale not given here
Details: at 10 µM, stronger effect = higher value
With `CNC(C)[C@@H](O)c1ccc(O)cc1` (some centres not stated) the nuclear beta-catenin stimulation was 0.7% (inactive). In the case of `CCOC(=O)C(c1c(O)c2ccccc2oc1=O)c1c(O)c2ccccc2oc1=O`, the nuclear beta-catenin stimulation is reported as -0.3% (inactive). For `COC(=O)c1cncn1C(C)c1ccccc1` (configuration not stated), the nuclear beta-catenin stimulation was -0.2% (inactive). For `ClCCCN1CCN(c2cccc(Cl)c2)CC1`, the nuclear beta-catenin stimulation was -0.9% (inactive). For `CC(C(O)c1ccccc1)N(C)C/C=C/c1ccccc1` (configuration not stated), the nuclear beta-catenin stimulation was 3.5% (inactive). For `O=c1[nH]c2ccccc2n1C1CCNCC1`, the nuclear beta-catenin stimulation was 0.8% (inactive).

Same assay, conditions: stimulation, at 2 µM, stronger effect = higher value
Work on `CNC(=O)Oc1cccc2ccccc12` yielded a nuclear beta-catenin stimulation of 0.4%. With `C1CN2CCC1CC2` the nuclear beta-catenin stimulation was 3.2%. With `Cc1nnc2n1-c1sc(CCc3ccc(CC(C)C)cc3)cc1C(c1ccccc1Cl)=NC2C` (configuration not stated) the nuclear beta-catenin stimulation was 3.8%. Compound `CCC1(c2ccccc2)C(=O)N(COC)C(=O)N(COC)C1=O` has a nuclear beta-catenin stimulation of 0.4%. `C[C@@]12CCCCC[C@@H](Cc3ccc(O)cc31)[C@H]2N` showed a nuclear beta-catenin stimulation of 0.1%. `CCN(CC)C(=O)N[C@@H]1C=C2c3cccc4[nH]cc(c34)C[C@@H]2N(C)C1` gave a nuclear beta-catenin stimulation of -0.6%. Compound `O=C(NC(O)C(Cl)(Cl)Cl)NC(O)C(Cl)(Cl)Cl` (configuration not stated) has a nuclear beta-catenin stimulation of -2.1%. Work on `CCCCCCCCCCCCNCCNCCNCC(=O)O` yielded a nuclear beta-catenin stimulation of 1.1%. `O=C(N[C@H]1N=C(c2ccccc2F)c2cccc3c2N(CC3)C1=O)c1cc2ccccc2[nH]1` gave a nuclear beta-catenin stimulation of 1.4%. `CCOP(=S)(OCC)O/N=C(\C#N)c1ccccc1` showed a nuclear beta-catenin stimulation of 0.3%. `OCCOc1ccccc1` showed a nuclear beta-catenin stimulation of 0.3%. Compound `Cc1c(Cl)c(=O)oc2cc(OP(=O)(OCCCl)OCCCl)ccc12` has a nuclear beta-catenin stimulation of 0%. With `CCCN(CCC)C(=O)Cc1c(-c2ccc(Cl)cc2)nc2ccc(Cl)cn12` the nuclear beta-catenin stimulation was -0.8%. `O=C(CCl)c1ccc(Cl)cc1Cl` gave a nuclear beta-catenin stimulation of 45.6%. Work on `COP(=S)(OC)Oc1ccc(S(=O)(=O)N(C)C)cc1` yielded a nuclear beta-catenin stimulation of -0.5%. For `Nc1ccccc1C(=O)OCC(O)CO` (configuration not stated), the nuclear beta-catenin stimulation was 3.4%. With `C[N+]1(CCF)[C@@H]2CC[C@H]1CC(OC(=O)C(O)(c1ccccc1)c1ccccc1)C2` (some centres not stated) the nuclear beta-catenin stimulation was 0.7%. For `Nc1ccccc1`, the nuclear beta-catenin stimulation was 2%. `CCOC(=O)NC(O)C(Cl)(Cl)Cl` (configuration not stated) gave a nuclear beta-catenin stimulation of 2.2%. Compound `Oc1ccc(Cl)cc1Cc1ccccc1` has a nuclear beta-catenin stimulation of 0.1%. For `C[C@]12C[C@@H]3S[C@H]3C[C@@H]1CC[C@H]1[C@H]3CC[C@@H](O)[C@@]3(C)CC[C@@H]12`, the nuclear beta-catenin stimulation was -0.5%. With `C[C@]12CC[C@H]3[C@@H](CCC4=CC(=O)CC[C@@H]43)[C@@H]1CC[C@@H]2OC(=O)CCc1ccco1` the nuclear beta-catenin stimulation was 1%. `O=C1OC(c2ccc(O)c(S(=O)(=O)O)c2)(c2ccc(O)c(S(=O)(=O)O)c2)c2c(Br)c(Br)c(Br)c(Br)c21` gave a nuclear beta-catenin stimulation of 4.7%. Compound `COc1cc(CC#N)cc(OC)c1OC` has a nuclear beta-catenin stimulation of 1.2%. Compound `CC(C)=CC1C(C(=O)OCN2C(=O)C3=C(CCCC3)C2=O)C1(C)C` (configuration not stated) has a nuclear beta-catenin stimulation of 0.7%. Work on `COP(=S)(OC)Oc1ccc(S(N)(=O)=O)cc1` yielded a nuclear beta-catenin stimulation of 1.1%. In the case of `CN1C2CCC(C)(C)C1CC(OC(=O)C(O)(c1cccs1)c1cccs1)C2` (configuration not stated), the nuclear beta-catenin stimulation is reported as -0.6%. For `C[C@]12CC[C@H]3[C@@H](CC=C4C[C@@H](O)CC[C@@]43C)[C@@H]1CC[C@@H]2O`, the nuclear beta-catenin stimulation was -0.3%. Compound `CN1CCC(O)(c2ccc(F)cc2)C(C(=O)c2ccc(F)cc2)C1` (configuration not stated) has a nuclear beta-catenin stimulation of 1.6%. In the case of `CC(=O)O[C@H]1C[C@H](O[C@H]2[C@@H](O)C[C@H](O[C@@H]3[C@@H](O)C[C@H](O[C@H]4CC[C@@]5(C)[C@H](CC[C@@H]6[C@H]5C[C@@H](O)[C@]5(C)[C@@H](C7=CC(=O)OC7)CC[C@]65O)C4)O[C@@H]3C)O[C@@H]2C)O[C@H](C)[C@H]1O[C@@H]1O[C@H](CO)[C@@H](O)[C@H](O)[C@@H]1O`, the nuclear beta-catenin stimulation is reported as 0.9%. `CNC(C)[C@@H](O)c1ccc(O)cc1` (some centres not stated) gave a nuclear beta-catenin stimulation of 1.3%. `CCOC(=O)C(c1c(O)c2ccccc2oc1=O)c1c(O)c2ccccc2oc1=O` showed a nuclear beta-catenin stimulation of -0.6%. For `COC(=O)c1cncn1C(C)c1ccccc1` (configuration not stated), the nuclear beta-catenin stimulation was 0.1%. `ClCCCN1CCN(c2cccc(Cl)c2)CC1` showed a nuclear beta-catenin stimulation of -2.6%. Work on `CC(C(O)c1ccccc1)N(C)C/C=C/c1ccccc1` (configuration not stated) yielded a nuclear beta-catenin stimulation of 3.1%. With `O=c1[nH]c2ccccc2n1C1CCNCC1` the nuclear beta-catenin stimulation was -0.9%.
